Screen size: about 340,000 compounds; about 240 (0.071%) were called active. Calls follow the shape of the full dose curve. This excerpt belongs to a sample that is enriched for actives.
target: Snurportin-1 (Homo sapiens) + GTP-binding nuclear protein Ran (Homo sapiens) + Importin subunit beta-1 (Homo sapiens) (UniProt O95149+P62826+Q14974); assay: qHTS Assay for Inhibitors of RanGTP induced Rango (Ran-regulated importin-beta cargo) - Importin beta complex dissociation; settings: Biochemical FRET Rango-importin beta; series mostly up to 46.1 µM; activity change, negative = inhibition: at the top concentration; also: nearly all actives have a fitted effect of over 45% in size; as to activity change, negative = inhibition: % of control where 0% means no effect
Source text: NIH Molecular Libraries Probe Production Centers Network [MLPCN] NIH Chemical Genomics Center [NCGC] MLPCN Grant: R03 MH090808-01A1 Assay Submitter (PI): Petr Kalab NCGC Assay Overview: The small GTPase Ran regulates transport of macromolecules between the nucleus and the cytoplasm (nuclear transport) and has important functions in mitotic spindle assembly, nuclear envelope (NE) formation and nuclear pore complex (NPC) assembly. RanGTP gradient is thought to promote spindle assembly by providing a spatial clue to microtubule nucleation and Aurora A activation. Because the localized release and binding of importin alpha cargos relays this spatial clue to SAFs, inhibitors of the Rango - importin beta complex can then be used in further understanding their role in cell cycle specifically in mitosis progression. […] Activation of Aurora A has been linked to different types of cancer and a number of Aurora kinase inhibitors are being developed as potential canter therapeutics; therefore, identified inhibitors of this complex could be developed into potential anti-mitotic probes for cancer treatment. Purified recombinant proteins Rango - importin beta and RanGTP-RCC1 stock premixes were provided by the assay submitter. The assay used a fluorescence resonance energy transfer (FRET) Rango biosensor that contains the IBB of human snurportin 1 flanked by yellow fluorescent protein (EYFP) at the amino terminus and cerulean CFP10 at the carboxy terminus. […] RanGTP binding to the complex (in the presence of RCC1) releases the Rango from the complex. The flexibility of the IBB in the freed Rango allows the donor - acceptor fluorophores to interact, resulting in a high FRET signal. Inhibitors will therefore be identified based on the ability to interfere with the FRET signal increase. DMSO treated and no RanGTP-RCC1 (buffer only) wells were used as negative and positive controls respectively. FRET readings were obtained at two time points. FRET reading prior to importin beta addition (pre-read) were used flag potential compound interference; FRET reading after importin beta addition (post-read) were used to identify inhibitors.
NCGC Assay Protocol Summary: Two and a half uL/well of Rango- importin beta premix solution (0.1 uM Rango, 0.25 uM importin beta, 1x PBS, 1mM DTT, 0.02% Tween-20, 0.1% BSA final concentrations) was dispensed into 1536-well assay plates (Greiner, solid black medium-binding plates) with Aurora Discovery BioRAPTR Flying Reagent Dispenser (FRD; Beckton-Dickenson). Compound solution (23 nL) was transferred to the assay plate using Kalypsys pin tool equipped with a 1536-pin tool and incubated at room temperature for 5 min followed by a FRET pre-read using the PerkinElmer Envision plate reader. Two and a half uL/well of RanGTP-RCC1 premix solution (0.6 uM Ran, 2mM GTP, 0.2 uM RCC1, 1x PBS, 1mM DTT, 0.02% Tween-20, 0.1% BSA final concentrations) were then added and incubated at room temperature giving a final reaction volume of 5uL. After 45min FRET post-read was obtained via the Envision plate reader using the same optics and settings as the pre-read (CFP/YFP optimized dual optical module D450/D505; excitation mirror CFP 430/24 nm; and emission filters CFP 486/10 nm and YFP 530/10 nm).
Potency is read from the fitted curve at half-maximal effect.

Row | SMILES | activity change, negative = inhibition | Potency
1 | COc1cc2c(cc1OC)C(/C=C/c1ccco1)=NCC2 |  | 8.2 µM [inconclusive] (active)
2 | O=C(CC1CCCCC1)NCc1ccco1 | -9.28% (inactive) | 
3 | Nc1ncnc2c1cnn2C1CC(O)C(CO)O1 (stereo unspecified) | 0.102% (inactive) | 
4 | O=S1(=O)CCOC[C@H](Cc2ccccc2)N1Cc1ccccc1Br | -14.1% (inactive) | 
5 | C[C@]12CCC(=O)C=C1C=CC1C2CC[C@@]2(C)C1CC[C@@]21CCC(=O)O1 (stereo partly specified) | 1.93% (inactive) | 
6 | CCOC(=O)C1=NN(c2ccc(Cl)cc2)/C(=C/C2=NCCc3cc(OC)c(OC)cc32)S1 | 0.611% (inactive) | 
7 | COCCNc1nc2nonc2nc1N(C)Cc1ccc(C)cc1 | -7.61% (inactive) | 
8 | COC(=O)c1ccc(NCc2cc(O)ccc2O)cc1 | -7.48% (inactive) | 
9 | Cc1onc(-c2c(F)cccc2Cl)c1C(=O)Nc1cccc(S(=O)(=O)N2CCCCC2)c1 | 4.01% (inactive) | 
10 | COC1=NC2=NCCN2C(OC)=N1 | 0.279% (inactive) | 
11 | COCCN(C(=O)C(C)N1C(=O)c2ccccc2C1=O)c1c(N)n(CC(C)C)c(=O)[nH]c1=O (stereo unspecified) | -2.86% (inactive) | 
12 | C[C@@H]1NS(=O)(=O)c2cc(Cl)ccc2O[C@@H]1c1ccccc1 | 7.4% (inactive) | 
13 | COc1ccc(CCNC(=O)c2ccc(NC(=O)CC3SC(N4CCCCC4)=NC3=O)cc2)cc1OC (stereo unspecified) | 19.5% (inactive) | 
14 | NC(=O)C1CCN(C(=O)c2cc(S(=O)(=O)N3CCN(c4ccccc4)CC3)ccc2Cl)CC1 | 25.5% (inactive) | 
15 | O=C(Nc1c(Br)cc2c(c1Br)Cc1ccccc1-2)C(F)(F)F | -9.71% (inactive) | 
16 | CC(=NNC(=S)N1CCCCCC1)c1ccccn1 | -12.1% (inactive) | 
17 | COc1cccc(CC(=NO)c2cccc(OC)c2)c1 | -1.39% (inactive) | 
18 | Cc1nc2ccc(N)nc2nc1C | -10.7% (inactive) | 
19 | Cn1cc(C2OC(=O)c3ccccc32)c2ccccc21 (stereo unspecified) | -1.39% (inactive) | 
20 | Cc1cccc(CC2(O)C(=O)Nc3ccccc32)n1 (stereo unspecified) | 16.1% (inactive) | 
21 | O=C(OCCOc1ccccc1Cl)c1cc(S(=O)(=O)N2CCCCC2)ccc1N1CCOCC1 | -8.97% (inactive) | 
22 | CCCN(CCC)S(=O)(=O)c1cc2c(cc1Br)CCN2C(=O)CC | -8.15% (inactive) | 

Row | SMILES | activity change, negative = inhibition | Potency
23 | COc1ccc(C2NCCCC2c2ccccc2)cc1 (stereo unspecified) | 0.162% (inactive) | 
24 | CSCCC(NS(=O)(=O)c1ccc(C)cc1)C(=O)N(C)CC(=O)Nc1ccccc1Br (stereo unspecified) | -5.32% (inactive) | 
25 | Cc1cccc(NS(=O)(=O)c2ccc([N+](=O)[O-])cc2)n1 | -2.17% (inactive) | 
26 | CC(C)CN1CC(C)C(=O)N(c2ccccc2)C1=S (stereo unspecified) | 0.708% (inactive) | 
27 | COc1ccc(NC(=O)/C(N=Nc2cccc(S(=O)(=O)Nc3ccc(SC(F)F)cc3)c2)=C(\C)O)cc1 | -19.4% (inactive) | 
28 | O=C(NN=CC=Cc1ccccc1)C(O)C(O)C(=O)NN=CC=Cc1ccccc1 (stereo unspecified) | -0.0781% (inactive) | 
29 | COc1ccc(NS(=O)(=O)c2ccc(N3CCOCC3)c(NC(=O)/C=C/C(=O)O)c2)cc1 | -3.29% (inactive) | 
30 | COc1cccc(/C=N/Nc2ccc(S(=O)(=O)Nc3ccccc3C(=O)O)cc2[N+](=O)[O-])c1O | 27.9% (inactive) | 
31 | O=C1CC(C(=O)O)NC(=S)N1 (stereo unspecified) | -1.44% (inactive) | 
32 | c1ccc(C(=NNc2nc3ccccc3s2)c2ccccn2)cc1 | 2.54% (inactive) | 
33 | CN1C(c2ccc(F)cc2)=CS/C1=C(/C#N)c1nnc2n1-c1ccccc1SC2 | 0.615% (inactive) | 
34 | Cc1nn(-c2ccc(F)cc2)c(Cl)c1/C=C(/CCC(=O)O)c1nc2ccccc2s1 | -9.2% (inactive) | 
35 | CCc1ccc(C(=O)C(C)OC(=O)CN2C(=O)NC3(CCCC3)C2=O)cc1 (stereo unspecified) | 9.43% (inactive) | 
36 | CN(C(=O)c1cccc(NC(=O)Cc2cccc(NC(=O)C3CCCN(C(=O)C4CC4)C3)c2)c1)C1CCC1 (stereo unspecified) | 9.2% (inactive) | 
37 | COC(=O)Cc1c(C)c2ccc(OCC(=O)NCc3ccc4c(c3)OCO4)cc2oc1=O | -12.3% (inactive) | 
38 | O=C(Cc1ccc(NC(=O)C2CCCN(C(=O)C3CCCCC3)C2)cc1)Nc1cccc(C(=O)N2CCCCC2)c1 (stereo unspecified) | -0.0587% (inactive) | 
39 | O=C(NN=Cc1ccccc1O)NN=Cc1ccccc1O | 25.5% (inactive) | 
40 | C/C(=N\Nc1ccc(Cl)nn1)c1ccccc1O | -0.572% (inactive) | 
41 | CCC1([N+](=O)[O-])COC(c2ccc(C(C)C)cc2)OC1 (stereo unspecified) | 4.48% (inactive) | 
42 | C=CCOC(=O)N1CCC2CC1c1cc(-c3ccc(OC)cc3)ccc12 (stereo unspecified) | 8.87% (inactive) | 
43 | Cc1c(CCC(=O)O)c(=O)oc2cc(OCc3ccc(Br)cc3)ccc12 | 18.2% (inactive) | 
44 | Cc1cc(NC(=O)C(C)SCC(=O)Nc2cccc(S(=O)(=O)N3CCCCCC3)c2)no1 (stereo unspecified) | -9.26% (inactive) | 

Row | SMILES | activity change, negative = inhibition | Potency
45 | CC(C)c1cc(N=O)cc(C(C)C)c1O | 16.3% (inactive) | 
46 | CN(C)c1ccc(CSc2ccccc2)cc1 | -10.4% (inactive) | 
47 | CC(C)(C)C(=O)Nc1cccc(-c2ccc[nH]2)n1 | -8.04% (inactive) | 
48 | Cc1ccc(S(=O)(=O)N2CCN(C(=O)COC(=O)/C=C/c3cccc(Cl)c3)CC2)c(C)c1 | -18.9% (inactive) | 
49 | COc1ccc2c(c1)C(=O)CC(c1ccccc1)O2 (stereo unspecified) | -4% (inactive) | 
50 | CCc1c(Nc2ccccc2C)nc(N)[nH]c1=O | -7.12% (inactive) | 
51 | Cc1nc(N)sc1-c1ccccc1 | 12.3% (inactive) | 
52 | O=[N+]([O-])c1cccc(C=NN=Cc2ccccc2O)c1 | 12.1% (inactive) | 
53 | NC(=S)NN=C1CCCC(C(F)(F)F)C1 (stereo unspecified) | -1.47% (inactive) | 
54 | O=C(CN1C(=O)/C(=C\c2ccc(C(F)(F)F)cc2)Sc2ccccc21)NCc1ccco1 |  | 11.6 µM [inconclusive] (active)
55 | COc1cc2c(cc1OC)C(c1cccc([N+](=O)[O-])c1)=NCC2 | 4.37% (inactive) | 
56 | C=C(C)CNC(=S)Nc1ccc(S(=O)(=O)Nc2cnc3ccccc3n2)cc1 | 23.2% (inactive) | 
57 | CCc1nnc(NC(=O)c2cc(S(=O)(=O)N3CCN(CC)CC3)ccc2Cl)s1 | -2.92% (inactive) | 
58 | Cc1ccccc1N1CCN(C(=O)c2cccnc2)CC1 | -6.59% (inactive) | 
59 | CCN1CCC(O)(/C=C/c2ccc(C)cc2)C(C(=O)/C=C/c2ccc(C)cc2)C1 (stereo unspecified) | -9.76% (inactive) | 
60 | COc1ccc(-c2ccc3c(c2)[C@@H]2C[C@H](N(C)S(=O)(=O)c4ccccc4)[C@H]([C@H](C)O)C(=O)N2CC3)cc1 | -9.19% (inactive) | 
61 | CCOc1ccccc1NC(=S)C(=C([O-])c1ccc2c(c1)OCCO2)[n+]1ccc(CC)cc1 | 7.69% (inactive) | 
62 | COc1ccc(C(=O)Nc2cccc(/C=C(/CCC(=O)O)c3nc4ccccc4s3)c2)cc1 | 11.4% (inactive) | 
63 | Oc1c(CN2CCOCC2)ccc(CN2CCOCC2)c1O | -11.4% (inactive) | 
64 | CC(=NNC(=O)c1ccncc1)c1ccc(Cl)c(Cl)c1 | -0.0471% (inactive) | 
65 | O=C(Cc1ccc(Cl)cc1)c1ccccc1 | -16.1% (inactive) | 
66 | COc1cccc2c1C(=O)c1c(O)c3c(c(O)c1C2=O)CC(O)(C(C)=NNC(=O)c1ccc(Cl)c(Cl)c1)CC3OC1CC(N)C(O)C(C)O1 (stereo unspecified) | 8.77% (inactive) | 
